# PubChem BioAssay AID2158 (National Center for Advancing Translational Sciences (NCATS), 2009)
# Records with an inconclusive call do not appear. Values without a mark were called inactive. Active and inactive are the calls of the source. The call rests on the fitted dose curve; in most records, active means well fitted inhibition curve with a large enough effect; inconclusive means small, poorly fitted or top-dose-only effect; inactive means no such curve, though single readings can be large or run the other way.
# Target: Cruzipain (Trypanosoma cruzi) (UniProt P25779)
# Sequence (P25779 123-467 limits assumed): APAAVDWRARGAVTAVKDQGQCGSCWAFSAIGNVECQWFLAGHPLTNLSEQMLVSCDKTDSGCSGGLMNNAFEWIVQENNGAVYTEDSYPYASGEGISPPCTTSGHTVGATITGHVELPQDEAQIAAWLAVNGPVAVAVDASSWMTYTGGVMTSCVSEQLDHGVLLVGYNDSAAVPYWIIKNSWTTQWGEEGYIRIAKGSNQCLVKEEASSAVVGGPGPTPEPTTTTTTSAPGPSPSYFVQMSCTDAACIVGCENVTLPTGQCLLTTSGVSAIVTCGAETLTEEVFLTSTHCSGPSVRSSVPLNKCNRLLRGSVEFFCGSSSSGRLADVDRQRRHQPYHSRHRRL
# Assay: Confirmation qHTS Assay for Inhibitors of Cruzain; further: nearly all actives have a fitted effect of over 40% in size;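 on activity change, negative = inhibition: plate controls were uninhibited enzyme control for no effect and buffer wells lacking enzyme for full effect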
# Settings: purified cruzain, Z-FR-AMC fluorescence, 0.01% Triton
# How it was run: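 Reaction progress from the 60 s rise in AMC fluorescence (ex 360, em 450 nm) after adding 2 uM Z-FR-AMC. Before this, 1.5 nM cruzain sat 15 min at room temperature with compound in pH 5.5 acetate buffer with 5 mM DTT and 0.01% Triton X-100.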
# Potency means the concentration at half of the fitted maximal effect.
Compound,Potency,"activity change, negative = inhibition"
N#Cc1nc(Nc2cccc(-c3ccccc3)c2)nc(NC2CCCC2)n1,2.24 µM (active),–
Cc1ccccc1OCCCn1c(CCNC(=O)C2CCCCC2)nc2ccccc21,1 µM (active),–
CCNC(=O)c1ccc2nc(-c3ccccc3)c(-c3ccccc3)nc2c1,–,-14.3%
O=C(NCc1nnc(-c2cc3ccccc3[nH]2)o1)c1ccccc1,–,-2.11%
O=C1/C(=C/c2ccco2)CCc2ccccc21,2.51 µM (active),–
O=C(COc1ccc(F)cc1)NCCc1nc2ccccc2[nH]1,0.199 µM (active),–
O=[S+]([O-])(/C=C/c1nc(Nc2cc(F)cc(F)c2)c2ncn(CC(F)F)c2n1)c1ccccc1,–,-11.8%
Cc1ccccc1OCC(=O)NCC(=O)OCc1ccc2ccccc2c1,–,-17.8%
CC(C)(C)Nc1nc(C#N)nc(Nc2ccccc2)n1,2.24 µM (active),–
O=c1cc(-c2ccccc2F)nc(-c2ccccc2F)o1,–,-25.6%
Cc1ccc(S(=O)(=O)NCC(=O)OCC(=O)Nc2ncc(Cl)cc2Cl)cc1,–,-50.6%
NC(=S)N/N=C/c1ccc(-c2ccc(Cl)c(Cl)c2)o1,2 µM (active),–
O=C(NCc1ccco1)c1ccc2nc3sc4c(c3c(=O)n2c1)CCCC4,28.2 µM (active),–
COc1cccc(C(=O)NC2CCN(C#N)CC2)c1,–,-6.95%
CCOc1ccc(-c2csc(NC(=O)c3ccc(S(=O)(=O)N4CCc5ccccc5C4)cc3)n2)cc1,–,-11%
CC1(C)Cc2c(C#N)c(N3CCN(C(=O)c4ccccc4)CC3)nc(-c3ccco3)c2CS1,15.8 µM (active),–
